Source: PubChem BioAssay AID1347418 (Sanford-Burnham Center for Chemical Genomics, 2020)
About 750 (58%) of roughly 1,300 compounds were called active. Some of the results follow. Values without a mark were called inactive.

Target: Sulfhydryl oxidase 1 (Homo sapiens) (UniProt O00391)
Experiment: inhibition of human sulfhydryl oxidase QSOX1 – biochemical, ROS-Glo H2O2 luminescence, HTS, primary screen (AID 1347418)
Conditions: recombinant QSOX1, ROS-Glo H2O2 luminescence; at 12.5 µM; stronger effect = higher value; active = any value above zero

Chain of Sulfhydryl oxidase 1 (Homo sapiens) (O00391 whole entry, looked up): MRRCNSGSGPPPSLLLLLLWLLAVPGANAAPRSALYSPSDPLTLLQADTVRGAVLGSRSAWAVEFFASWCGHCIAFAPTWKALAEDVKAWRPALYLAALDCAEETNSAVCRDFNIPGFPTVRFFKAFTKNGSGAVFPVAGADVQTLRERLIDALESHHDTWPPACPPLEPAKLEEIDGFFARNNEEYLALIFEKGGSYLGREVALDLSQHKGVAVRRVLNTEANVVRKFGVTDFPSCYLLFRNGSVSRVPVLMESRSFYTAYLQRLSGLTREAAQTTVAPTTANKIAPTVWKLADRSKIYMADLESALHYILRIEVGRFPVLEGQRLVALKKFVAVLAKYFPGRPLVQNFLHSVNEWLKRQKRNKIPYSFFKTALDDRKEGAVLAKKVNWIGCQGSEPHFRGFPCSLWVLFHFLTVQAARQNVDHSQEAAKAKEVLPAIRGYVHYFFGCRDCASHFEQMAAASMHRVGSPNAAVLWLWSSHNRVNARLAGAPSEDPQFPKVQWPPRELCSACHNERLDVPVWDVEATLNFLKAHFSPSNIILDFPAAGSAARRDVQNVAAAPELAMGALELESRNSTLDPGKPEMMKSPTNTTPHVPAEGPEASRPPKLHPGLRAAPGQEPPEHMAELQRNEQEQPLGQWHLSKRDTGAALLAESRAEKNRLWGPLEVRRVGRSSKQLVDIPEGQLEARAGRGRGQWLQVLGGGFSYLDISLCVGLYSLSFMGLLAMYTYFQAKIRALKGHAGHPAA

SMILES | inhibition
Cc1cc(O)c2c(c1)C(=O)c1cc(O)cc(O)c1C2=O | 10.6% (active)
CC(C)C[C@H](NC(=O)C1OC1C(=O)O)C(=O)NCCCCN=C(N)N (some centres not stated) | 10.1% (active)
N[C@H](CO)C(=O)O | 1.4% (active)
CCOC(=O)[C@H](CCc1ccccc1)N[C@@H](C)C(=O)N1[C@H](C(=O)O)C[C@H]2CCCC[C@@H]21 | 2.6% (active)
O=C(O)C1CN(CCCP(=O)(O)O)CCN1 (configuration not stated) | 2.1% (active)
Oc1cc(O)c2c(c1)O[C@H](c1ccc(O)c(O)c1)[C@@H](O)C2 | 12.2% (active)
O=C1CCC(c2ccc(-n3ccnc3)cc2)=NN1 | 6.6% (active)
CC(N)(Cc1ccc(O)cc1)C(=O)O (configuration not stated) | 0%
Nc1ncnc2c1nc(Br)n2C1OC2COP(=O)(O)O[C@@H]2C1O (some centres not stated) | -1.8%
CCN1CCc2nc(N)oc2CC1 | 2.8% (active)
Cn1ccc2cc3c(cc21)CCN3C(=O)Nc1cccnc1 | -2.2%
C[C@]12C[C@H](O)[C@H]3[C@@H](CCC4=CC(=O)CC[C@@]43C)[C@@H]1CC[C@@H]2C(=O)CO | 1% (active)
CC(=O)C(C)=O | 2.1% (active)
Brc1ccc([C@H]2CN3CCSC3=N2)cc1 | 6.2% (active)
COc1cc2c(c(OC)c1OC)-c1ccc(OC)c(=O)cc1[C@@H](NC(C)=O)CC2 | 1.3% (active)
CCCCCCCC/C=C\CCCCCCCC(=O)NCc1ccc(O)c(OC)c1 | -4.3%
COc1cccc(OC)c1OCCNCC1COc2ccccc2O1 (configuration not stated) | 1.9% (active)
CCCNC(C)C(=O)Nc1ccccc1C (configuration not stated) | -4.7%
COc1ccc(Cc2nccc3cc(OC)c(OC)cc23)cc1OC | 3.3% (active)
Nc1nnc(-c2cccc(Cl)c2Cl)c(N)n1 | -3.6%
Cc1ccc(S(=O)(=O)NC(=O)NN2CCCCCC2)cc1 | 4.7% (active)
Nc1ncnc2c1ncn2C1CCCC1 | -9.6%
COc1ccc(/C=C/C(=O)Nc2ccccc2C(=O)O)cc1OC | 23.4% (active)
O=C(O)Cc1ccc(O)c(O)c1 | 5.6% (active)
COc1cc(SC)ccc1C(=O)N1CCC(Cc2ccccc2)CC1 | 1.4% (active)

SMILES | inhibition
Cn1c(=O)c2[nH]c(-c3ccc(S(=O)(=O)O)cc3)nc2n(C)c1=O | -2.4%
Cc1ccc(/C(=C\CN2CCCC2)c2ccccn2)cc1 | -2.5%
NCCCNCCCCNCCCN | -1.8%
CC(C)Cc1ccc([C@H](C)C(=O)O)cc1 | -0.6%
COc1ccccc1CNCCCCCCNCCCCCCCCNCCCCCCCNc1ccccc1OC | 1.8% (active)
COc1ccc2cc([C@H](C)C(=O)O)ccc2c1 | -0.6%
C[C@@H](CN1CCC(Cc2ccccc2)CC1)[C@@H](O)c1ccc(O)cc1 | 3.4% (active)
O=c1c(O)c(-c2cc(O)c(O)c(O)c2)oc2cc(O)cc(O)c12 | 25.8% (active)
O=[N+]([O-])c1ccc(CSc2ncnc3c2ncn3[C@@H]2O[C@H](CO)[C@H](O)C2O)cc1 (some centres not stated) | -2.9%
O=C(O)c1cc2cc(Cc3cccnc3)ccc2o1 | -7.8%
CN(C)C(=O)C(CCN1CCC(O)(c2ccc(Cl)cc2)CC1)(c1ccccc1)c1ccccc1 | -0.9%
CNCC[C@H](Oc1ccc(C(F)(F)F)cc1)c1ccccc1 | 11.2% (active)
O=c1cc(-c2ccc(O)cc2)oc2cc(O)cc(O)c12 | 15.3% (active)
NC(N)=NC(N)=Nc1cccc(Cl)c1 | 9.6% (active)
Clc1ccc(N2CCN(Cc3cc4ccccn4n3)CC2)cc1 | 21.7% (active)
CC[C@@H]1Cc2cc(O)ccc2C2=C1c1ccc(O)cc1C[C@H]2CC | 41.5% (active)
Cc1[nH]c(=O)c(C#N)cc1-c1ccc2nccn2c1 | 7.1% (active)
CC(C)(Oc1ccc(C2CC2(Cl)Cl)cc1)C(=O)O (configuration not stated) | 2.5% (active)
O=C(O)[C@@H]1C[C@H](C(=O)O)N1 | -6.9%
CC(C)(C)c1ccc(/C=C/C(=O)Nc2ccc3c(c2)OCCO3)cc1 | -1.6%
CN1C2CCC1CC(OC(=O)c1c[nH]c3ccccc13)C2 (configuration not stated) | 2.4% (active)
CC(C)OC(=O)C(C)(C)Oc1ccc(C(=O)c2ccc(Cl)cc2)cc1 | -0.6%
CCCCS(=N)(=O)CC[C@H](N)C(=O)O (some centres not stated) | 2.8% (active)
CCN(CC)CCOC(=O)C1(C2CCCCC2)CCCCC1 | -1.9%
CCN(CC)CCCC(C)Nc1ccnc2cc(Cl)ccc12 (configuration not stated) | -4.9%

SMILES | inhibition
CN1CCN(C2Cc3ccccc3Sc3ccc(Cl)cc32)CC1 (configuration not stated) | -2.3%
CC(N)(Cc1ccc(O)c(O)c1)C(=O)O (configuration not stated) | 2.4% (active)
C[C@@]1(C2CCCC2)Cc2cc(OCC(=O)O)c(Cl)c(Cl)c2C1=O | -4.6%
C[C@](Cc1ccc(O)c(O)c1)(NN)C(=O)O | 10.8% (active)
N[C@@H](Cn1ccc(=O)c(O)c1)C(=O)O | -3.8%
CCNc1nc2c(ncn2[C@H]2C[C@H](O)[C@@H](CO)O2)c(=O)[nH]1 | -0.7%
Oc1cc2c(cc1O)CN(C(=S)NCCc1ccc(Cl)cc1)CCC2 | 25.5% (active)
NC(CO)C(=O)NNCc1ccc(O)c(O)c1O (configuration not stated) | 25.6% (active)
NCCSSCCN | 10.5% (active)
CCN(CC)CCNC(=O)c1ccc(N)cc1 | -7.4%
Clc1ccc2c(c1)C(N1CCNCC1)=Nc1ccccc1O2 | 2.5% (active)
O=c1[nH]c2cc([N+](=O)[O-])c([N+](=O)[O-])cc2[nH]c1=O | 2.2% (active)
NS(=O)(=O)c1cc2c(cc1Cl)NC=NS2(=O)=O | 2.5% (active)
NCCCS(=O)(=O)O | 4.4% (active)
CN1CC(=O)N/C1=N\C(=O)Nc1cccc(Cl)c1 | -0.1%
N=C(N)N1CCc2ccccc2C1 | -3.7%
COc1ccc2c(c1)c(CC(=O)O)c(C)n2C(=O)c1ccccc1 | -3.5%
COc1ccc2c(c1)c(CC(=O)O)c(C)n2C(=O)c1ccc(Cl)cc1 | 4.9% (active)
C#CCN(C)Cc1ccccc1 | -0.7%
CC(C)(CO)Cc1cc(C(C)(C)C)c(O)c(C(C)(C)C)c1 | 4.9% (active)
NC(N)=N[C@@H](CCC(=O)O)C(=O)O | 0.9% (active)
CCN(CC)CC#CCOC(=O)C(O)(c1ccccc1)C1CCCCC1 (configuration not stated) | -2.5%
Cc1cccc(/C=C/c2ccccc2)n1 | 13.7% (active)
C1COC(NC(C2CC2)C2CC2)=N1 | 0.6% (active)
CN1CCc2cccc3c2C1Cc1ccc(O)c(O)c1-3 (configuration not stated) | 17.1% (active)

SMILES | inhibition
CNc1ncnc2c1ncn2[C@H]1C[C@H](OP(=O)(O)O)[C@@H](COP(=O)(O)O)O1 | -3.3%
CCN(CC)CCOCCOC(=O)C1(c2ccccc2)CCCC1 | 6.3% (active)
O=C1NCC2(CCN(CCc3ccccc3)CC2)O1 | -1%
NC[C@@H]1O[C@H](C23CC4CC(CC(C4)C2)C3)Cc2c1ccc(O)c2O | 17.8% (active)
CC(N)C1CCC(C(=O)Nc2ccncc2)CC1 (configuration not stated) | 4.4% (active)
O=C(O)CNC(=O)C(CS)Cc1ccccc1 (configuration not stated) | -1.4%
CC(=O)[C@@]1(O)CC[C@H]2[C@@H]3CCC4=CC(=O)CC[C@]4(C)[C@H]3CC[C@@]21C | -1%
CCOC(=O)Nc1ccc(NCc2ccc(F)cc2)nc1N | 9.8% (active)
Oc1ccc(/C=C/c2ccc(/C=C/c3ccc(O)cc3)c(Br)c2)cc1 | 1% (active)
CCN(CC)c1ncnc2c1ncn2[C@@H]1O[C@H](COP(=O)(O)OP(=O)(O)C(Br)(Br)P(=O)(O)O)[C@@H](O)[C@H]1O | -1%
CN(C)c1nc(N(C)C)nc(N(C)C)n1 | -0.9%
COc1ccc(CCN(C)CCc2ccc(OC)c(OC)c2)cc1OC | -0.5%
Cc1cc(C)c(/C=C2\C(=O)Nc3ccccc32)[nH]1 | 36.3% (active)
CC(C)Cn1c(=O)n(C)c(=O)c2[nH]cnc21 | 1.8% (active)
CCCCN1CCC(n2c(=O)[nH]c3ccccc32)CC1 | -1.6%
O=C1NC(c2cccc([N+](=O)[O-])c2)=CCN1c1ccccc1O | 3.1% (active)
Cc1cnc(NC(=O)C2=C(O)c3ccccc3S(=O)(=O)N2C)s1 | 5.4% (active)
COc1cc(CNC(=O)CCCCCCC(C)C)ccc1O | 7.6% (active)
O=C(O)C1=CC(=C(c2ccc(O)c(C(=O)O)c2)c2ccc(O)c(C(=O)O)c2)C=CC1=O | 17.4% (active)
COc1ccc(C2CNC(=O)C2)cc1OC1CCCC1 (configuration not stated) | -7.5%
OC[C@H]1O[C@@H](n2cnc3c(NC4CCCC4)ncnc32)C(O)[C@H]1O (some centres not stated) | 0.7% (active)
COc1cc2c(cc1OC)-c1cc(=Nc3c(C)cc(C)cc3C)n(C)c(=O)n1CC2 | -1.4%
